High-throughput results as filed in PubChem.
NIH3T3 tox – kills NIH 3T3 cells; NIH 3T3 viability, CellTiter-Glo ATP luminescence, 48-72 h; Potency, µM (titrated, usually from 96.7 µM), without a hit: top-dose activity change, negative = cytotoxicity, most hits filed as inhibitors; actives 4.3% (n = 94,000); AID 1345082; also: nearly all actives have a fitted effect of over 55% in size
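Viability of NIH 3T3 cells after 48 or 72 hr compound treatment at 37 °C was assessed by CellTiter-Glo, with luminescence imaged following a 10 min room-temperature step.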
HEK293 tox – cytotoxic compounds in HEK 293 cells; HEK 293 viability, ATP luminescence (CellTiter-Glo), 48-72 h; Potency, µM (top dose mostly 115 µM), without a hit: at the top dose activity change, negative = cytotoxicity, hits mostly inhibitors; actives 6.6% (n = 94,000); also: nearly all actives have a fitted effect of over 60% in size
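HEK 293 cells seeded at 250 cells/well were exposed to compound for 48 or 72 hr at 37 degree Celsius. Viability taken as ATP content by CellTiter-Glo luminescence.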
FLuc inh – Photinus pyralis luciferase inhibition | purified P. pyralis luciferase, luminescence, biochemical | Potency, µM (series often up to 115 µM), most hits filed as inhibitors | AID 1347043 | P08659 | actives 2.5% (n = 76,000); also: nearly all actives have a fitted effect of over 65% in size
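Purified P. pyralis luciferase (10nM final) in 50mM Tris acetate pH 7.5, 10mM Mg acetate, 0.01% Tween-20, 0.05% BSA with 10uM D-luciferin and 10uM ATP. Compounds titrated qHTS. Luminescence imaged on CCD.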
NPR1 antag – antagonists of human natriuretic peptide receptor Npr1. P16066. HEK293 hNpr1 GloSensor cGMP, ANP-stimulated luminescence. Potency, µM (series often up to 46.3 µM), for inactives: top-dose activity change, negative = inhibition, actives largely listed as inhibitors. actives 1.6% (n = 76,000); calls by dose curve; also: nearly all actives have a fitted effect of over 60% in size
Target sequence (P16066 whole entry, looked up): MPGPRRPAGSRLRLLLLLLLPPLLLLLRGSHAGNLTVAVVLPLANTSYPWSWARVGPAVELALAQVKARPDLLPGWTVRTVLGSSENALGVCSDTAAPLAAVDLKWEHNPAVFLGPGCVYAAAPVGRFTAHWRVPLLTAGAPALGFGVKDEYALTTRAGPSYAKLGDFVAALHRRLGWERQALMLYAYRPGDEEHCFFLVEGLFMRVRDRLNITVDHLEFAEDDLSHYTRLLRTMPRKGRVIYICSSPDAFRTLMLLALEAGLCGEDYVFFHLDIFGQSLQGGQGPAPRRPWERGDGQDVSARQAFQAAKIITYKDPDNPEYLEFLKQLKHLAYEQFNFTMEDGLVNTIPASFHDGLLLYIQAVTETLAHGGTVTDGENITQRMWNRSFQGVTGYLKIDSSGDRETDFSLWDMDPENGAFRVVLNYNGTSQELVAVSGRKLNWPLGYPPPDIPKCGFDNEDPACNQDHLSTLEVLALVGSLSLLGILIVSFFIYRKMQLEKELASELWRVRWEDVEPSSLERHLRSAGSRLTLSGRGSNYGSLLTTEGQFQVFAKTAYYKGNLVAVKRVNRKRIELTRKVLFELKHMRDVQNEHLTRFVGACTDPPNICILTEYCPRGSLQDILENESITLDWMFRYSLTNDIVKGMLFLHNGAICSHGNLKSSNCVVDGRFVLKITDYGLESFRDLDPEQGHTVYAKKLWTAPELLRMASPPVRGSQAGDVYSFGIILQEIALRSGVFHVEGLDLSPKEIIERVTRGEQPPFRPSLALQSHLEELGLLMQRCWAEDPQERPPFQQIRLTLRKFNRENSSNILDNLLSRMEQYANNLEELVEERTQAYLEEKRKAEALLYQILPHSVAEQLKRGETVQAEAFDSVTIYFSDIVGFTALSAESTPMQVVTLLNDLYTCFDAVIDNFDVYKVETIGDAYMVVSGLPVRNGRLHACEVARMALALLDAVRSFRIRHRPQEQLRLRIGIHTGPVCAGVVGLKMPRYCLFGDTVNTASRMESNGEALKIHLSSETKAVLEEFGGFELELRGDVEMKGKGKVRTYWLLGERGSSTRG
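HEK293 cells stably expressing human Npr1 and cGMP GloSensor pGS-40F, loaded 2 h with 2% GloSensor reagent, given compound 30 min at room temperature. Luminescence read before and 20 min after 0.1 nM hNppA.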
Starred values were filed as active, the others as inactive; [ ] = remark or other dose. An excerpt weighted towards active compounds, which were near 11% of everything screened. Unless noted, calls follow the shape of the dose curve; as a rule, active = well fitted curve in the direction sought with a large enough effect; inconclusive = small, poorly fitted or top-dose-only effect, or another doubt; inactive = no such curve, though single readings can be large; an effect the other way counts as inactive or inconclusive. % is scaled to controls: 0 for no effect and ±100 for the full control effect; potency is read from the fitted curve at half-maximal effect.

How did O=C1Nc2ccc(-c3cccc(C(F)(F)F)c3)cc2C(=O)N2CCN(C(=O)c3ccco3)C[C@@H]12 do in these assays?
NIH3T3 tox: inconclusive; HEK293 tox: 40µM*; FLuc inh: inactive; NPR1 antag: -19%

How did COC(=O)C1=C(C)N=C2SC=C(CC(=O)N3CCCC3)N2C1c1ccccc1Cl (centres undefined) do in these assays?
NIH3T3 tox: -10%; HEK293 tox: inconclusive; FLuc inh: inactive; NPR1 antag: -19%

How did CC(C)CCN1CCC2(CC1)OC(=O)N(Cc1ccc(O)cc1)C2(C)c1ccccc1 (centres undefined) do in these assays?
NIH3T3 tox: 89µM*; HEK293 tox: inconclusive; FLuc inh: inactive; NPR1 antag: -17%[70.6 µM]

Results for Cc1cccc(CNC(=O)c2c(C)noc2-c2ccc3c(c2)OCO3)c1 ?
NIH3T3 tox: -13%; HEK293 tox: inconclusive; FLuc inh: inactive; NPR1 antag: -3%

How did COc1ncc(-c2ccnc(-c3nnc(C)n3CCc3ccccc3)c2)cn1 do in these assays?
NIH3T3 tox: 100µM*; HEK293 tox: -5%[172 µM]; FLuc inh: inactive; NPR1 antag: 5%[70.6 µM]

Results for COc1ccc(CNC(=O)C[C@@H]2C[C@@H](C(C)C)[C@H](CNC(=O)c3ccc(C#N)cc3)C=C2C)cc1 ?
NIH3T3 tox: inconclusive; HEK293 tox: inconclusive; FLuc inh: inactive; NPR1 antag: -10%

Results for Cc1ccc(S(=O)(=O)N2CCCC(Cn3cnc4cccnc43)C2)cc1F (centres undefined) ?
NIH3T3 tox: -35%; HEK293 tox: -28%; FLuc inh: inactive; NPR1 antag: -19%

Results for Cc1ccc(C(=O)N2CCCC3(COc4ccccc4C(=O)N3)C2)cc1 (centres undefined) ?
NIH3T3 tox: inconclusive; HEK293 tox: 63µM*; FLuc inh: inactive; NPR1 antag: -15%[70.6 µM]

What do the screens show for `COc1ccc(-c2noc([C@@H]3C[C@@H](O)CN3Cc3ccc(F)cc3)n2)cc1`?
NIH3T3 tox: -17%[174 µM]; HEK293 tox: inconclusive; FLuc inh: 45µM*; NPR1 antag: -9%[70.6 µM]

How did O=C1NC(=NC2CCCCC2)C2(CCCN(Cc3ccccc3)C2)N1c1cc(F)cc(F)c1 (centres undefined) do in these assays?
NIH3T3 tox: 35µM*; HEK293 tox: inconclusive

What do the screens show for `Cc1noc(C)c1-c1cc2cc(CNC(C)C)oc2c(NC2CCN(C)CC2)n1`?
NIH3T3 tox: inconclusive; HEK293 tox: 63µM*; FLuc inh: inactive; NPR1 antag: -2%[70.6 µM]

What do the screens show for `Cn1ncc2c(C(=O)N3CCC(C#N)CC3)cc(-c3ccc(Cl)cc3Cl)nc21`?
NIH3T3 tox: -32%; HEK293 tox: inconclusive

Results for Cc1ccc(-n2nc3n(c2=O)CCN([S+](C)(=O)[O-])C3)cc1 ?
NIH3T3 tox: -9%[138 µM]; HEK293 tox: -3%[172 µM]; FLuc inh: inactive; NPR1 antag: 0%[70.6 µM]

What do the screens show for `COc1ccc(CN2C[C@H](O)C[C@H]2c2nc(-c3ccc(C)c(F)c3)no2)cc1`?
NIH3T3 tox: inconclusive; HEK293 tox: inconclusive; FLuc inh: 35µM*; NPR1 antag: 7%[70.6 µM]

Results for C[S+](=O)([O-])N1CCC(c2nnc3n2C(C(=O)NCc2ccccc2Cl)CC3)CC1 (centres undefined) ?
NIH3T3 tox: -12%[138 µM]; HEK293 tox: -1%[172 µM]

Results for O=C(OCc1ccccc1)N1CCOCC12CCN(Cc1cccs1)CC2 ?
NIH3T3 tox: 28µM*; HEK293 tox: inconclusive; FLuc inh: inactive; NPR1 antag: 3%[70.6 µM]

What do the screens show for `Cc1ccc(C(=O)N2CCCC2C(=O)N2CCC(N3Cc4ccccc4C3=O)CC2)cc1` (centres undefined)?
NIH3T3 tox: -29%; HEK293 tox: inconclusive

What do the screens show for `O=C(c1nc2c(o1)CCN(Cc1ccc3c(c1)CCO3)CC2)N1CCOCC1`?
NIH3T3 tox: -28%[138 µM]; HEK293 tox: inconclusive; FLuc inh: inactive; NPR1 antag: -1%[70.6 µM]

Results for Cc1ccc(C(=O)N2CCC(c3n[nH]c(=O)n3Cc3ccc(F)cc3)CC2)cc1C ?
NIH3T3 tox: -25%; HEK293 tox: inconclusive; FLuc inh: inactive; NPR1 antag: -3%

How did COc1ccc(C2(C(=O)N3CC(CO)C4(CCNCC4)C3)CCCCC2)cc1 (centres undefined) do in these assays?
NIH3T3 tox: -4%; HEK293 tox: -3%; FLuc inh: inconclusive; NPR1 antag: 5%

How did Cc1ccc(-n2c(C3CCN(C(=O)c4nn(C)c5ccccc45)CC3)n[nH]c2=O)cc1 do in these assays?
NIH3T3 tox: 8.9µM*; HEK293 tox: -2%; FLuc inh: inactive; NPR1 antag: 0%

What do the screens show for `O=C(c1cccc(C(F)(F)F)c1)N1CCC(Oc2ncccc2C(=O)N2CCCCC2)C1` (centres undefined)?
NIH3T3 tox: inconclusive; HEK293 tox: -5%; FLuc inh: inactive; NPR1 antag: 0%

How did CN1Cc2ccc(C(=O)Nc3ccc4cn[nH]c4c3)cc2OCC1=O do in these assays?
NIH3T3 tox: inconclusive; HEK293 tox: -23%[172 µM]; FLuc inh: 32µM*; NPR1 antag: -2%[70.6 µM]

Results for COc1ccc(OC)c(NC(=O)Nc2cccc(-c3ccc(N4CCCCC4)nn3)c2)c1 ?
NIH3T3 tox: -22%; HEK293 tox: inconclusive; FLuc inh: 0.25µM*; NPR1 antag: 13µM*

What do the screens show for `CC(C)CN(Cc1cccnc1)C1CN(C(=O)Nc2ccccc2F)C1`?
NIH3T3 tox: -22%; HEK293 tox: -13%; FLuc inh: inactive; NPR1 antag: 6%

What do the screens show for `Cc1ccc(-c2nn(-c3cccc(F)c3)cc2CN(C)CCO)o1`?
NIH3T3 tox: -22%; HEK293 tox: -17%; FLuc inh: inconclusive; NPR1 antag: 4%

How did FC(F)(F)c1ccc2c(c1)nc1n2[C@@H](CNCc2ccccc2)COC1 do in these assays?
NIH3T3 tox: inconclusive; HEK293 tox: inconclusive; FLuc inh: inactive; NPR1 antag: -16%[70.6 µM]

How did Cc1ccc(NC(=O)N2CCCC(c3noc(COc4ccccc4)n3)C2)c(C)c1 (centres undefined) do in these assays?
NIH3T3 tox: inconclusive; HEK293 tox: inconclusive; FLuc inh: inconclusive; NPR1 antag: 13µM*

What do the screens show for `COc1cccc(C(=O)NC2CCN(c3ccnc4ccnn34)CC2)c1`?
NIH3T3 tox: inconclusive; HEK293 tox: 35µM*

How did COc1ccc(-c2ccccc2C(=O)NCCc2ccccc2)nn1 do in these assays?
NIH3T3 tox: -22%; HEK293 tox: -28%

Results for NC(=O)Cc1c[nH]c2ncc(-c3ccc4c(c3)OCO4)cc12 ?
NIH3T3 tox: 45µM*; HEK293 tox: -11%[172 µM]; FLuc inh: 63µM*; NPR1 antag: -4%[70.6 µM]

Results for O=C(Nc1ccccc1)N1CCN(c2nccc(Nc3ccccc3Cl)n2)CC1 ?
NIH3T3 tox: inconclusive; HEK293 tox: 50µM*

How did CCC1Oc2ccc(NC(=O)COc3ccccc3)cc2CN(Cc2ccc(OC)cc2)C1=O (centres undefined) do in these assays?
NIH3T3 tox: inconclusive; HEK293 tox: inconclusive; FLuc inh: inactive; NPR1 antag: -7%

How did O=C(NC1C[C@H]2CC[C@@H](C1)N2C(=O)C1CCCCC1)c1ccc(F)cc1 (some centres undefined) do in these assays?
NIH3T3 tox: -34%; HEK293 tox: 3%
